High-throughput results: PubChem, several laboratories
The list is not random: actives were taken first. Their share in the collection is about 27%.
CYP2C9 inhib – blocks human cytochrome P450 2C9; actives 20% (n = 96,000); inhibition, % at 5 µM; CYP2C9 Supersomes, luciferin-H conversion, luminescence; P11712;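 active = blocking of liver enzyme CYP2C9 beyond about 50% at 5 µM, limit read from the data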
sEH activator – soluble epoxide hydrolase (human) activation; P34913; purified human sEH enzymatic activity, activator screen; activation, % at 2 µM; actives 0.04% (n = 91,000); AID 717; in the data active = activation above about 37%
CYP2C19 inh – human CYP2C19 inhibition. CYP2C19 Supersomes, luciferin-H EGE luminescence, 30 min. AID 778. actives 21% (n = 96,000). inhibition, % at 5 µM;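 active = CYP2C19 inhibition above a set limit at 5 µM in the primary screen, cut at about 50% in these data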;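 also: plate controls were negative control wells for no effect and 2.5 mM tranylcypromine positive control for full effect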
Target sequence (P33261 whole entry, looked up): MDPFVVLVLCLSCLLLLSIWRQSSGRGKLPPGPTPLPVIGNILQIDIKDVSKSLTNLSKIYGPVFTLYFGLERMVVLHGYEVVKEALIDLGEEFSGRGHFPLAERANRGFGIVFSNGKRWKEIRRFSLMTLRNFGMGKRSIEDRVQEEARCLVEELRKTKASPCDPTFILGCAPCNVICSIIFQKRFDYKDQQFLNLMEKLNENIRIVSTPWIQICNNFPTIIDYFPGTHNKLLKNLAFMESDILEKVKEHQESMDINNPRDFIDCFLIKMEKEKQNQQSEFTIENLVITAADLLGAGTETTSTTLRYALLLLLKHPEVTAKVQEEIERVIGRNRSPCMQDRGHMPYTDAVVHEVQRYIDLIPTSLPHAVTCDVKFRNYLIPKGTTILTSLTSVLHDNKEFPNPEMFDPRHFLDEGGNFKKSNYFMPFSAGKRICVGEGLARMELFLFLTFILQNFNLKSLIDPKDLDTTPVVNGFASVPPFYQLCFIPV
CYP2C9 act – increases human cytochrome P450 2C9 activity | P11712 | recombinant CYP2C9, luciferin-H conversion, luminescence; hits give high values; factor 1 = untreated enzyme, 0 = blocked | activation factor at 5 µM | actives 1.4% (n = 96,000) | AID 1024;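 active = activation factor of 2 or more for CYP2C9 at a 5 µM dose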;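 also: 0 = sulfaphenazole-blocked wells and 1 = vehicle-only wells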
sEH inh – soluble epoxide hydrolase (human) inhibition | inhibition, % at 2 µM | actives 0.34% (n = 91,000) | P34913 | recombinant human sEH enzymatic activity assay; in the data active = inhibition above about 80%
CYP2C19 activ – activators of human cytochrome P450 2C19 | 96,000 tested, under 10 active | P33261 | AID 1025 | recombinant CYP2C19, luciferin-H EGE luminescence; hits give high values; 0 = fully inhibited enzyme, 1 = untreated enzyme | activation factor at 5 µM;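 active = activation factor of at least 2 at 5 µM in the primary screen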;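 also: 0 = wells with 2.5 mM tranylcypromine and 1 = vehicle-only wells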
Active calls of the source: *; . = no result given.

SMILES	CYP2C9 inhib	sEH activator	CYP2C19 inh	CYP2C9 act	sEH inh	CYP2C19 activ
C=CCn1c(N)c(C(=O)NCCC2=CCCCC2)sc1=S	22	-54	5	0.8	54	1
COc1cc(=O)[nH]c(SCc2c(F)c(F)c(F)c(F)c2F)n1	50*	-2	27	0.5	4	0.7
Brc1ccc2[nH]c3nc(SCCN4CCOCC4)nnc3c2c1	.	-1	.	.	0	.
Cc1cc(-c2c(C)[nH]n(-c3ccc(Cl)cc3)c2=O)n[nH]1	55*	-4	31	0.5	4	0.7
Fc1ccccc1OCCSc1nnnn1-c1ccccc1	44	14	43	0.6	-14	0.6
O=C(NCCC1=CCCCC1)NC1CCCCC1	.	-94	.	.	94*	.
CN(Cc1nc(-c2ccncc2)no1)S(=O)(=O)c1ccc(Cl)cc1	93*	-5	96*	0.1	3	0
COc1ccc2oc(-c3ccccc3)c(C(N)=O)c2c1	-11	.	21	1.1	.	0.8
CCCN1Cc2cccc(C(=O)NCc3cccs3)c2C1=O	52*	-1	73*	0.5	0	0.3
CCn1c(SCC(=O)c2ccc(Cl)cc2)nnc1-c1ccoc1C	26	16	66*	0.7	-21	0.3
O=C(Nc1ccccc1)c1ccccc1O	24	-11	19	0.8	11	0.8
CCOC(=O)C1(C(=O)OCC)CC1c1ccccc1 (stereo not drawn)	9	14	41	0.9	-12	0.6
C=CCN1CCN(C(c2ccc(OC)c(OC)c2)c2nnnn2C(C)(C)C)CC1 (stereo not drawn)	-3	.	0	1	.	1
Cc1nn(-c2cccc(Cl)c2)c2nc(-c3ccco3)cc(C(=O)O)c12	90*	14	-5	0.1	-12	1.1
CCOC(=O)N1CCN(C(=O)CSc2nc3c(cnn3-c3ccccc3)c(=O)[nH]2)CC1	67*	4	22	0.3	0	0.8
CCCCNC(=O)CN1C(=O)NC2(CCCc3ccccc32)C1=O (stereo not drawn)	68*	10	-6	0.3	-12	1.1
CC(=O)c1sc(-c2c(C)nc3sccn23)nc1C1CCCC1	36	.	14	0.6	.	0.9
Cc1csc(SCC(=O)Nc2cccc3nsnc23)n1	77*	-3	55*	0.2	4	0.4
COc1ccc(N2C(=O)C(Cl)=C(N(CCO)Cc3ccccc3)C2=O)cc1	98*	-8	97*	0	9	0
CC(=O)Nc1ccc(OC(=O)c2ccco2)cc1	.	4	.	.	-4	.
COc1ccc(C(=O)COC(=O)CCn2nnc(-c3cccs3)n2)cc1	-6	-2	1	1.1	3	1
CSc1nsc(SCCN2C(=O)c3ccccc3C2=O)n1	52*	1	80*	0.5	0	0.2
COc1cccc(C(=O)N2CCCC(c3nc(-c4cccs4)no3)C2)c1 (stereo not drawn)	68*	-5	86*	0.3	4	0.1
O=C(NCc1ccccn1)c1ccc(Cl)s1	16	-10	26	0.8	9	0.7
O=C(Nc1nnc(CC(=O)N2CCOCC2)s1)C1COc2ccccc2O1 (stereo not drawn)	-25	-2	-22	1.2	2	1.2
SMILES	CYP2C9 inhib	sEH activator	CYP2C19 inh	CYP2C9 act	sEH inh	CYP2C19 activ
O=C(CSc1ccccc1)N1CCN(c2ccccc2)CC1	.	8	.	.	-10	.
Nc1nnc(SCC(=O)N2CCN(c3cccc(Cl)c3)CC2)n1-c1ccccc1	.	-3	.	.	7	.
CS(=O)(=O)Nc1ccccc1C(=O)Nc1cc(Cl)cc(Cl)c1	38	6	0	0.6	-4	1
O=C(CN1CCCCCC1)Nc1ccc(F)c(F)c1	.	3	.	.	2	.
O=C(c1sc2ccccc2c1Cl)N(Cc1ccccc1)C1CCS(=O)(=O)C1 (stereo not drawn)	68*	-5	52*	0.3	5	0.5
O=S(=O)(Nc1ncnc2c1oc1ccccc12)c1ccc(Cl)s1	92*	.	61*	0.1	.	0.4
CCCCNC(=O)N(O)C1N(CCCC)C(=O)N(CC(=O)OC)C1(C)C (stereo not drawn)	.	-6	.	.	6	.
CCOC(=O)c1c(C)oc2c1c(C=NCC1CCCO1)c(O)c1ccccc12 (stereo not drawn)	27	-12	11	0.7	12	0.9
CC(=O)c1cccc(NC(=O)C2CC(=O)N(Cc3ccccc3)C2)c1 (stereo not drawn)	25	-6	34	0.7	7	0.7
Cc1cc(C)cc(C(=O)N2CCCCCC2)c1	-38	-3	28	1.4	6	0.7
CC1(C)CC2CC(C)(CN2C(=O)Cc2ccccc2)C1 (stereo not drawn)	.	-12	.	.	14	.
CCOC(=O)C(CC)n1cnc2c(nnn2-c2ccc(C)cc2)c1=O (stereo not drawn)	50*	-8	17	0.5	8	0.8
Cc1ccc(-n2c(C)cc(/C=N/NC(=O)CC3(C)OCCO3)c2C)c(C)c1	.	-1	.	.	4	.
C[C@@H]1C[C@H](Nc2ccccc2)c2ccccc2N1C(=O)c1cccnc1	38	6	84*	0.6	0	0.2
Cn1c(=O)c2c(SCc3ccccn3)nc(-c3ccccc3)nc2n(C)c1=O	.	-3	.	.	2	.
O=C(NCCc1ccccc1)c1cccs1	5	-6	53*	1	7	0.5
O=S(=O)(c1ccc(-c2nc3ccccc3s2)cc1)N1CCCC1	77*	0	13	0.2	2	0.9
CC(Cc1c[nH]c2ccccc12)NC(=O)C1CCCNC1=O (stereo not drawn)	-21	15	-16	1.2	-16	1.2
O=C(NCc1ccccn1)C(C(=O)c1ccc(F)cc1)n1ccccc1=O (stereo not drawn)	-20	-9	-12	1.2	12	1.1
Clc1ccc(COc2ccccn2)cc1Cl	2	.	71*	1	.	0.3
CCCCOC(=O)c1ccc(NC(=O)CSC2=Nc3ccccc3C3CC=NN23)cc1 (stereo not drawn)	86*	4	38	0.1	-4	0.6
CCOc1cc(NC(=O)c2ccco2)c(OCC)cc1NC(=O)c1cc(OC)c(OC)c(OC)c1	57*	1	21	0.4	-2	0.8
Cc1cccc(C)c1NC1=NC2(CCCCC2)N=C(N)N1	-1	.	-6	1	.	1.1
